Results on 39 compounds are retold here after PubChem BioAssay.

One assay has as its target PEG-3 (UniProt Q6IN02). The assay is described as follows: inhibition of PEG-3 promoter-driven reporter – cell-based, HeLa, luciferase, CREF/GAPDH counter-screen panel, dose response (AID 624167). The note with it: CREF/GAPDH counter-screens; HeLa PEG-Prom luciferase reporter, overnight, run 1, dose range 1, at 100 µM (top of the series) unless noted.
On to `COC(=O)C1=C(C(=O)OC)C(C(=O)OC)C(C(=O)OC)C(C(=O)OC)(C(=O)OC)C(C(=O)OC)=C1C(=O)OC` (configuration not stated), for which the inhibition amounted to 99%. For the compound `CCn1cc(C(=O)NCCC(C)C)c(=O)c2cc(F)c(N3CCN(C(=O)c4ccco4)CC3)cc21`, the inhibition was found to be 32.2%. Same read-out and setting: for `NC(c1csc(Nc2nccc(C(F)(F)F)n2)n1)C1CCCCC1` (configuration not stated) the value was 98.2%; for `Cc1ccc(C)c(CN2CCC(CNC(=O)Nc3ccc(F)c(Cl)c3)CC2)c1`, 102%; for `COc1cccc(-c2sc3ccc(OC)cc3c2-c2ccc(OCCN(C)C)cc2)c1`, 94.3%.

Take `COc1ccc(-c2cc(C(=O)N3CCN(c4ncccn4)CC3)c3ccccc3n2)c(OC)c1`: the inhibition is 70%. On to `COc1ccc(CN(C)C(=O)c2cc(-c3ccccc3)nc3ccc(C)cc23)c(OC)c1OC`, for which the inhibition came out at 94.8%. Turning to `OC[C@@H]1[C@@H](c2ccc(Cl)cc2)C(c2cccc(Cl)c2)=NN1c1ccccc1`, the inhibition was found to be 102%.

For the compound `Cc1ccc(NC(=O)Nc2ccnc(-c3cccnc3)n2)cc1`, the inhibition was determined as 44.3%. On the same count and under the same terms, with `NC(=O)C1CCN(C2=C(Cl)C(=O)c3ccccc3C2=O)CC1` the figure was 100%.

In the case of `COc1ccc(CCn2c(=N)c(C(=O)NC3CCCC3)cc3c(=O)n4cccc(C)c4nc32)cc1`, the inhibition turned out to be 44.4%.

For `CC(C)c1ccc(/C=N/Nc2ccc(C(=O)O)cc2)cc1`, the inhibition came out at 89.9%. Turning to `Cc1cc(C)c2sc(N(CCCN(C)C)C(=O)c3ccc(S(=O)(=O)N(C)Cc4ccccc4)cc3)nc2c1`, the inhibition amounted to 98.7%.

Take `CCCc1nc(SCC(=O)N2CCCc3ccccc32)c2c(=O)n(C)c(=O)n(C)c2n1`: the inhibition was found to be 99.2%. On the same count and under the same terms, for `COC(=O)c1ccc(OCC2c3cc(OC)c(OC)cc3CCN2C(=O)c2ccco2)cc1` (configuration not stated) the value was 77.9%; for `COc1ccc(S(=O)(=O)N2c3ccccc3OCC2c2ccccc2)cc1` (configuration not stated), -135%; for `CN1CCN(CCNC(=O)c2ccc3nc(-c4ccc(F)cc4)c(-c4ccc(F)cc4)nc3c2)CC1`, 99.2%. The same measure, in the same setting: with `COc1ccc(CC(N)c2csc(NC(=O)Nc3ccccc3C(C)(C)C)n2)cc1` (configuration not stated) the figure was 102%. The same measure, in the same setting: for `CC(C)N1CCc2c(sc(NC(=O)c3cc4cc([N+](=O)[O-])ccc4s3)c2C(N)=O)C1` the value was 98.8%.

`COc1ccc(-c2oc3ccc(-c4cc(OC)c(OC)c(OC)c4)cc3c2C#Cc2ccccn2)cc1`: the inhibition came to 26.8%. For `O=C(NC1CCCCC1)Sc1ccc(Cl)cc1`, the inhibition was 102%. Consider `CC1CCCCN1C(=O)c1cccc(NC2=C(Cl)C(=O)N(Cc3ccccc3)C2=O)c1` (configuration not stated), for which the inhibition is 101%. In the case of `CCN1CCc2c(sc(NC(=O)c3ccc(S(=O)(=O)N4CCCCCC4)cc3)c2C(=O)NC)C1`, the inhibition came out at 94.4%.

In the next assay the target is PEG-3 (UniProt Q6IN02). Described as above. The note with it: CREF/GAPDH counter-screens; HeLa PEG-Prom luciferase reporter, overnight, run 2, dose range 1, at 100 µM (top of the series) unless noted.
Chain of PEG-3 (Q6IN02 whole entry, looked up): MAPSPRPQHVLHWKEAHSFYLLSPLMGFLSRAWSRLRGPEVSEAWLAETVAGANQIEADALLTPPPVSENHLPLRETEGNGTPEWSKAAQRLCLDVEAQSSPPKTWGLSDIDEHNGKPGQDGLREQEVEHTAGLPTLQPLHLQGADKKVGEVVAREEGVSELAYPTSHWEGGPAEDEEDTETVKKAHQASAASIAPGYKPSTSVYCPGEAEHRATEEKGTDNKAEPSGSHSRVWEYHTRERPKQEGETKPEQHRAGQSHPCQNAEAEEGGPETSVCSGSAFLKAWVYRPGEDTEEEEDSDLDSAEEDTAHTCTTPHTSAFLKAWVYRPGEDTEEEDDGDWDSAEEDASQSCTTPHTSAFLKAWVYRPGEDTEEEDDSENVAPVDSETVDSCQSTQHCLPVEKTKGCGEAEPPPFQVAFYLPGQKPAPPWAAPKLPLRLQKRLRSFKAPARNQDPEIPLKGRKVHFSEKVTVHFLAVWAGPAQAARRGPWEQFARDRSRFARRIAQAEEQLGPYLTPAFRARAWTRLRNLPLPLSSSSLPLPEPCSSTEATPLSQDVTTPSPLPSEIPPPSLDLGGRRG
Take `Cc1ccc(C2=NC(=O)/C(=C/c3cc(O)c(O)c(Br)c3)S2)cc1`: the inhibition came out at 79.4%. Take `COc1ccc(CCNC(=O)C(=O)NCC2CCCN2S(=O)(=O)c2ccccc2)cc1OC` (configuration not stated): the inhibition was 81.7%.

For the compound `O/N=C(\c1ccc(Cl)cc1Cl)c1ncc(C(F)(F)F)cc1Cl`, the inhibition came out at 97.3%. The same measure, in the same setting: for `C/C(=N\N=C(N)N)c1ccc(Cl)c(Cl)c1` the value was 101%.

On to `Cc1ccc2cccc(OCC(=O)Nc3cccc(S(=O)(=O)N4CCCC4)c3)c2n1`, for which the inhibition was 97.2%. Turning to `CC(=O)Nc1cccc(-c2cc(NC=O)c3ncc(-c4ccc(C(C)=O)cc4)n3c2)c1`, the inhibition came out at 31.9%. In the case of `COc1ccc(-c2cc(C(=O)Nc3ccccc3N3CCOCC3)c3ccccc3n2)cc1OC`, the inhibition amounted to 15%. On to `C[C@@H](C(=O)Nc1ccc2c(c1)OCCO2)n1c(=O)[nH]c2ccccc2c1=O`, for which the inhibition was 39.3%. On the same count and under the same terms, with `CCN(CC)CCOc1ccc(/C(=C(/Cl)c2ccccc2)c2ccccc2)cc1` the figure was 102%; with `Cc1cc(C)c(CN2CCN(CCCn3cnc(C(=O)Nc4ccc(C)c(C)c4)n3)CC2)c(C)c1`, 101%; with `COCC(C)n1c(C)cc(C(=O)COC(=O)c2cccn2C)c1C` (configuration not stated), 83.3%. For the compound `COc1ccc(-c2nc3c(C(=O)NCCN(C)C)cccc3c3ccccc23)cc1`, the inhibition is 99.5%.

For `CCN1CCN(Cc2ccc(NC(=O)c3cc(NC(=O)c4ccno4)cc(OC)c3)cc2C(F)(F)F)CC1`, the inhibition was 102%.

In the case of `CCOC(=O)c1c(NC(=O)CSc2nnnn2-c2ccccc2OCC)sc2c1CC(C)(C)NC2(C)C`, the inhibition amounted to 102%.

As to `CC(C)(C)c1ccc(/C=N/Nc2ccc(C(=O)O)cc2)cc1`, the inhibition came out at 98.5%. Still for that read-out and setting: for `Cc1cc(C)c2nc(N(CCCN(C)C)C(=O)c3ccc(S(=O)(=O)N4CCCCCC4)cc3)sc2c1` the value was 100%; for `COC(=O)C1=C(C(=O)OC)C(C(=O)OC)C(C(=O)OC)C(C(=O)OC)(C(=O)OC)C(C(=O)OC)=C1C(=O)OC` (configuration not stated), 101%; for `CCn1cc(C(=O)NCCC(C)C)c(=O)c2cc(F)c(N3CCN(C(=O)c4ccco4)CC3)cc21`, 101% [run 2, dose range 1, at 50 µM].

As to `NC(c1csc(Nc2nccc(C(F)(F)F)n2)n1)C1CCCCC1` (configuration not stated), the inhibition stood at 99.1%. With `Cc1ccc(C)c(CN2CCC(CNC(=O)Nc3ccc(F)c(Cl)c3)CC2)c1`, the inhibition is 101%. Same read-out and setting: with `COc1cccc(-c2sc3ccc(OC)cc3c2-c2ccc(OCCN(C)C)cc2)c1` the figure was 98.3%.

As to `COc1ccc(-c2cc(C(=O)N3CCN(c4ncccn4)CC3)c3ccccc3n2)c(OC)c1`, the inhibition was 47.8%. For `COc1ccc(CN(C)C(=O)c2cc(-c3ccccc3)nc3ccc(C)cc23)c(OC)c1OC`, the inhibition is 96.5%. Take `OC[C@@H]1[C@@H](c2ccc(Cl)cc2)C(c2cccc(Cl)c2)=NN1c1ccccc1`: the inhibition amounted to 101%. On to `Cc1ccc(NC(=O)Nc2ccnc(-c3cccnc3)n2)cc1`, for which the inhibition came to 8.15%. Take `NC(=O)C1CCN(C2=C(Cl)C(=O)c3ccccc3C2=O)CC1`: the inhibition was determined as 97.8%. Consider `COc1ccc(CCn2c(=N)c(C(=O)NC3CCCC3)cc3c(=O)n4cccc(C)c4nc32)cc1`, for which the inhibition was 47.1%. For `CC(C)c1ccc(/C=N/Nc2ccc(C(=O)O)cc2)cc1`, the inhibition came to 84%. For `Cc1cc(C)c2sc(N(CCCN(C)C)C(=O)c3ccc(S(=O)(=O)N(C)Cc4ccccc4)cc3)nc2c1`, the inhibition was 101%. Turning to `CCCc1nc(SCC(=O)N2CCCc3ccccc32)c2c(=O)n(C)c(=O)n(C)c2n1`, the inhibition stood at 96.2%. As for `COC(=O)c1ccc(OCC2c3cc(OC)c(OC)cc3CCN2C(=O)c2ccco2)cc1` (configuration not stated), the inhibition came to 73.5%. As for `COc1ccc(S(=O)(=O)N2c3ccccc3OCC2c2ccccc2)cc1` (configuration not stated), the inhibition was -3.52%. Turning to `CN1CCN(CCNC(=O)c2ccc3nc(-c4ccc(F)cc4)c(-c4ccc(F)cc4)nc3c2)CC1`, the inhibition is 98.2%. Same read-out and setting: with `COc1ccc(CC(N)c2csc(NC(=O)Nc3ccccc3C(C)(C)C)n2)cc1` (configuration not stated) the figure was 98.5%. As for `CC(C)N1CCc2c(sc(NC(=O)c3cc4cc([N+](=O)[O-])ccc4s3)c2C(N)=O)C1`, the inhibition was determined as 101%.

Regarding `COc1ccc(-c2oc3ccc(-c4cc(OC)c(OC)c(OC)c4)cc3c2C#Cc2ccccn2)cc1`, the inhibition amounted to 53.3%. Take `O=C(NC1CCCCC1)Sc1ccc(Cl)cc1`: the inhibition came to 101%. Consider `CC1CCCCN1C(=O)c1cccc(NC2=C(Cl)C(=O)N(Cc3ccccc3)C2=O)c1` (configuration not stated), for which the inhibition was determined as 101%. Regarding `CCN1CCc2c(sc(NC(=O)c3ccc(S(=O)(=O)N4CCCCCC4)cc3)c2C(=O)NC)C1`, the inhibition is 94.9%.
